Screens (PubChem)
In the library only some 3.7% were active in any assay of this set; here they are far more common.
Autofluor counter – flagged as autofluorescent in microsphere protease counterscreen | compound autofluorescence counterscreen, microsphere flow cytometry; hits give high values | fluorescence intensity (concentration not given with the values) | 360,000 compounds, 3.1% hits; in the data active = fluorescence intensity above about 16000; inconclusive = no clear call, values can overlap the other calls
MazF activator – increases E. coli MazEF RNase cleavage of RNA | 350,000 compounds, 0.32% hits | P0AE70 | FAM/BHQ RNA-DNA oligo cleavage fluorescence, 5 h | activation, % at 20 µM; in the data active = activation above about 50%
Target sequence (P0AE70 whole entry, looked up): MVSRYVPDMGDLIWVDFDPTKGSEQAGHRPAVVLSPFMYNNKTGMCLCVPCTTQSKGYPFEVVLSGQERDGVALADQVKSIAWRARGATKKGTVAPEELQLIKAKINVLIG
BoNT A protease – blocks Botulinum neurotoxin A light chain protease. multiplex microsphere protease substrate cleavage, flow cytometry. inhibition, % at 10 µM. 360,000 compounds, 0.17% hits. AID 588499; note: plate controls were buffer without enzyme for full effect and enzyme alone for no effect
Anthrax LF prot – blocks Bacillus anthracis lethal factor protease | P15917 | multiplex microsphere protease cleavage assay, LF | inhibition, % at 10 µM | 360,000 compounds, 0.12% hits; note: plate controls were buffer without enzyme for full effect and enzyme alone for no effect
BoNT-F LC inh – inhibitors of Botulinum neurotoxin F light chain protease | 360,000 compounds, 0.22% hits | Multiplex microsphere protease cleavage assay, flow cytometry | inhibition, % at 10 µM; in the data active = inhibition above about 35%, passing the limit was not always enough; inconclusive = no clear call, values can overlap the other calls; note: plate controls were buffer without enzyme for full effect and enzyme alone for no effect
An asterisk follows results filed as active; ? = inconclusive; / = no result shown; + = active, no number. Cut-off read from the data, not from the text of the source, unless noted: active = inhibition above about 30%; inconclusive = no clear call, values can overlap the other calls; inactive = below that.

SMILES | Autofluor counter | MazF activator | BoNT A protease | Anthrax LF prot | BoNT-F LC inh
COc1cc(CNn2nnnc2N)ccc1OCC(=O)NC(C)(C)C | 23140* | 3 | 1 | -1 | -1
CC(CCc1ccccc1)NC(=O)CCNC(=O)Cn1ccc2ccccc2c1=O (stereo not given) | 4375 | 1 | 2 | -1 | 0
CN1CCN(c2nc3c(c(=O)[nH]c(=O)n3C)n2CCCSc2ncccn2)CC1 | 22784* | 1 | 1 | -1 | 0
COc1ccc(C(=O)N2CCC(C(=O)c3ccc(F)cc3)CC2)cc1 | 9120 | 15 | 1 | -2 | 4
CCN(C(=O)CCN1C(=O)/C(=C/c2ccccc2)SC1=S)C1CCS(=O)(=O)C1 (stereo not given) | 4903 | -5 | 1 | 1 | 0
COC(=O)c1[nH]nc(-c2ccccc2)c1-c1ccccc1 | / | 6 | / | / | /
CS(=O)(=O)Nc1ccc(C(=O)N2CCCCC2)cc1 | 6656 | -5 | 0 | -1 | -4
COc1ccc(-c2nc(-c3ccccc3)c(-c3cc([N+](=O)[O-])ccc3C)[nH]2)cc1O | 3066 | 6 | 0 | -5 | -3
COc1ccc(-c2cc(-c3ccccc3)nc(NN)n2)cc1OC | 3061 | 14 | 0 | -5 | -16
CSc1ccccc1C(=O)NCc1ccc2c(c1)OCO2 | 20402* | -1 | 1 | -2 | -2
COc1ccc(OC)c(-c2cc(C(=O)Nc3c(C)nn(Cc4ccccc4)c3C)no2)c1 | 11097 | 0 | -1 | -2 | -4
CCS(=O)(=O)N1CCC(c2nc3ccccc3[nH]2)CC1 | 5886 | 8 | 2 | 2 | 5
Nc1ncnc2c1ncn2[C@@H]1O[C@H](CNC(=O)OC[C@@H](N)Cc2ccccc2)[C@@H](O)[C@H]1O | 5853 | / | 0 | 3 | -6
CCOC(=O)c1sc(-c2ccc(OC)cc2)cc1N | 2500 | -2 | 0 | -6 | 0
COc1ccccc1C(=O)N1CCC(C(=O)c2ccc(F)cc2)CC1 | 19021* | -9 | 4 | -21 | 3
CCOC(=O)N1CCN(c2c(-c3ccccc3)c3cc(Cl)ccc3[nH]c2=O)CC1 | 7826 | -1 | 0 | 0 | 9
COc1ccc(NC(=O)COC(=O)CCCc2c[nH]c3ccccc23)cc1 | 10725 | 8 | -3 | 1 | -12
O=C(NCc1ccc2c(c1)OCO2)c1ccccc1Cl | 6446 | 4 | -1 | -6 | -3
Cc1cc(C(F)(F)F)c(C#N)c(SCC(=O)NC(C)(C)C)n1 | 25162* | 4 | -4 | -2 | -7
CCOC(=O)N1CCN(C(=S)Nc2cccc(C)c2)CC1 | 23824* | -3 | -2 | -13 | -4
COc1ccc(OC)c(/C=C2\N=C(c3ccccc3)OC2=O)c1 | 4261 | + | 8 | 2 | 15
O=C(Cn1nc(Cl)nc1Cl)c1ccccc1 | 3140 | 9 | -2 | 5 | -22
CCSc1ccccc1C(=O)NCc1ccc2c(c1)OCO2 | 17574* | 7 | -4 | -2 | -9
CCOc1ccccc1-n1c(SCC(N)=O)nnc1-c1ccccc1 | 16659* | 5 | ? | 1 | -4
Cn1c(=O)oc2cc(S(=O)(=O)NCCC(=O)NC3CCCc4ccccc43)ccc21 (stereo not given) | 20326* | 3 | -1 | -3 | -2
SMILES | Autofluor counter | MazF activator | BoNT A protease | Anthrax LF prot | BoNT-F LC inh
COc1ccccc1N1CCN(C(=O)CSc2ncccc2-c2nc3ccccc3[nH]2)CC1 | 21668* | -8 | 4 | 5 | -1
CN(Cc1ccccc1)C(=O)c1ccccc1NC(=O)C1CC1 | 2256 | -1 | -1 | -2 | 0
CSc1ccccc1NC(=O)c1ccco1 | 22329* | -4 | 0 | 0 | 0
O=C(NCC1CCCO1)c1cc2n(n1)C(C(F)(F)F)CC(c1ccc(Br)cc1)N2 (stereo not given) | 20177* | -5 | ? | 2 | 1
CSc1nc(C)c(C(=O)C[n+]2ccccc2)cc1C#N | 3560 | 1 | 2 | 0 | -7
COc1ccc(OCC(=O)OCCN2C(=O)c3ccccc3C2=O)cc1 | 20429* | 9 | 4 | -1 | 7
CC(C)NC(=O)c1cc(C2CCCCN2C(=O)c2ccccc2)on1 (stereo not given) | 3606 | / | 0 | -2 | 0
CC1CC2(CC(C)(C(=O)CSc3nc4ccccc4s3)OC2=O)C(=O)O1 (stereo not given) | 23789* | 2 | -3 | 0 | -3
Cc1c2c(cc3c1[nH]c1ccccc13)C=NCC2 | 21778* | -12 | -10 | 0 | 22
Cc1cccc(C(=O)Nc2ccc(Cl)cc2C(=O)c2ccccc2)c1 | 20672* | -4 | ? | -5 | -2
CC(C)[N+]1=C2C=CC=CC=C2SC12C([N+](=O)[O-])=CC(=[N+]([O-])[O-])C=C2[N+](=O)[O-] (stereo not given) | 2794 | 0 | 41* | -12 | ?
COc1ccc(C(=O)NCCCN=C2NS(=O)(=O)c3ccccc32)cc1 | 5458 | -9 | 0 | 0 | 5
O=C(OCCN=C1NS(=O)(=O)c2ccccc21)C1CC(=O)N(c2ccc3ccccc3c2)C1 (stereo not given) | 19051* | -7 | ? | -1 | 4
COc1cc(NC(=O)Nc2cccc(C(C)=O)c2)cc(OC)c1OC | 21687* | 6 | 1 | -10 | -1
CCCCN1C=CC(=C2C(=O)c3ccccc3C2=O)C=C1 | 2467 | -13 | 2 | -1 | 1
Cc1cc(C)c(S(=O)(=O)N2CCN(c3ccccn3)CC2)c(C)c1 | 6128 | 0 | -2 | 1 | -1
CCn1c(P(C)(=O)O)nc2cc(NC(=O)c3ccccc3Cl)ccc21 | 2098 | -6 | -1 | 0 | -3
CCNC(=S)NNC(=O)c1cc(C2CC2)nc2ccccc12 | 22689* | 10 | -2 | 0 | 2
CC(=O)Nc1ccc(-c2ccnc3c2CC(C)(C(=O)Nc2cccc(C(C)=O)c2)O3)cc1 (stereo not given) | 3587 | / | 0 | -5 | -7
COc1ccc(OCc2nn3c(-c4cccc(OC)c4)nnc3s2)cc1 | 5771 | 11 | 0 | -3 | -1
COc1ccc(CCn2c(-c3ccco3)nc3nc4ccccc4nc32)cc1 | 5511 | -1 | 14 | 11 | 20
CCOc1ccc(NC(=O)CSc2nnnn2C2CC2)cc1S(=O)(=O)N1CCCC1 | 2875 | 6 | 0 | -6 | -5
CC(=O)Nc1ccc(S(=O)(=O)Nc2ccccc2C(=O)N2CCCC2)cc1 | 3651 | 8 | 0 | -10 | 13
CC12CCC(C(=O)Nc3ccccc3)(C/C1=N\O)C2(C)C (stereo not given) | 16758* | 1 | -1 | -1 | -1
O=C(C(Cl)Cl)N1c2ccccc2OCC1c1ccccc1 (stereo not given) | 22852* | -5 | ? | -1 | -3
CCN(c1ccccc1)S(=O)(=O)c1cc(OC)ccc1OC | 22526* | 1 | 1 | -3 | 1
C=CCn1c(CNC(=O)c2cccs2)nnc1SCC(=O)c1ccc(Br)cc1 | 23917* | 71* | -1 | 0 | -1
COc1ccc(/C=C(/C(=O)Nc2ccccc2C(=O)N2CCCC2)c2ccccc2)cc1 | 22608* | -3 | 0 | 0 | 1
COc1ccc(C(=O)NC2CCCc3c2cnn3-c2cc(F)cc(F)c2)c(OC)c1OC (stereo not given) | 5820 | 0 | -1 | 0 | -1
